Screening data from PubChem.
ATXN viability: cell viability loss in ATXN counter-screen | S2 cells (HEK-293 line with an ATXN2-luciferase reporter) viability, CellTiter-Fluor protease fluorescence, 24 h | Potency, µM (series often up to 56.7 µM), usual class: cytotoxic | 400,000 tested, 0.49% active | AID 651635; also: potency is read from the fitted curve at half-maximal effect; nearly all actives have a fitted effect of over 40% in size
SW480 rereplic: inducers of DNA re-replication in SW480 colon cancer cells; SW480 DNA re-replication, Hoechst DNA content imaging, 48 h; Potency, µM (doses to about 46.1 µM), inactives show top-dose re-replication activation, most hits filed as activators; 340,000 tested, 1.8% active; AID 624297; also: potency is read from the fitted curve at half-maximal effect; % of control where 0% means no effect; nearly all actives have a fitted effect of over 55% in size
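Hoechst fluorescence of nuclei (405 nm excitation, 500-530 nm emission) measured by plate-scanning imager after 48 hr compound exposure at 37 C; re-replication scored as increased number of nuclei with elevated intensity.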
PINK1 modulator: modulators of PINK1 expression; PINK1 immunofluorescence, high-content cytometry, 24 h; 410,000 tested, 0.2% active; Potency, µM (highest dose often 76.6 µM), without a hit: top-dose activation (PINK1 increase), actives largely listed as activators; active = well fitted activation curve with a large enough effect; inconclusive = small, poorly fitted or top-dose-only effect; cell line not stated here; also: potency is read from the fitted curve at half-maximal effect; % of control where 0% means no effect; nearly all actives have a fitted effect of over 65% in size
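Decision-based qHTS: stable cells, 24 h exposure to five compound concentrations, CCCP as control. Fixed cells stained for PINK1 plus nuclear, mitochondrial and cell markers, cytometer read.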
ATXN2 expr inh: reduces ATXN2 reporter expression in HEK-293 cells | AID 1745845 | 360,000 tested, 0.72% active | HEK-293 ATXN2-luciferase reporter, luminescence, 24 h | Potency, µM (titrated, usually from 57 µM), without a hit: top-dose activity change, negative = inhibition, usual class: inhibitors; also: potency is read from the fitted curve at half-maximal effect; % is scaled to controls: 0 for no effect and ±100 for the full control effect; nearly all actives have a fitted effect of over 55% in size
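ATXN2-luciferase reporter cells (luciferase flanked by upstream and downstream ATXN2 gene portions) were treated 24 h at 37 °C with compounds at up to 57 uM. SteadyGlo luminescence gave expression; GF-AFC fluorescence gave viability.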
MCF10A rereplic: induces DNA re-replication in MCF 10a normal breast cells. MCF 10A DNA re-replication, Hoechst nuclear intensity, 48 h. Potency, µM (top dose mostly 46.1 µM), for the others: at the highest dose activity, positive = re-replication, hits mostly activators. 350,000 tested, 2.9% active; also: potency is read from the fitted curve at half-maximal effect; % of control where 0% means no effect; nearly all actives have a fitted effect of over 50% in size
IL-1B inflam inh: blocks inflammasome-driven IL-1 beta release; THP-1 LPS/ATP IL-1B secretion, AlphaLISA, 16 h; active compounds read low; activity change, % at 57.5 µM; 360,000 tested, 4.7% active; in the data active = activity change below about -50%; inconclusive = mostly about -30% to -49%; also: % is scaled to controls: 0 for no effect and ±100 for the full control effect
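THP-1 cells pretreated 1 hr with compounds (up to 57.5 uM final), then stimulated with LPS (250 ng/mL final) plus ATP (1.25 mM final); secreted IL-1B measured by AlphaLISA after 16 hr, decreased signal indicating inhibition.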
Starred values were filed as active, the others as inactive; i = inactive; ? = inconclusive; . = no result given; [ ] = another dose, or the depositor's remark. Sampled rows, rich in hits. Any-hit rate of the full collection: about 7.1%. Unless noted, calls follow the shape of the dose curve; as a rule, active = well fitted curve in the direction sought with a large enough effect; inconclusive = small, poorly fitted or top-dose-only effect, or another doubt; inactive = no such curve, though single readings can be large; an effect the other way counts as inactive or inconclusive.

SMILES	ATXN viability	SW480 rereplic	PINK1 modulator	ATXN2 expr inh	MCF10A rereplic	IL-1B inflam inh
COc1ccc(/C=C/C(=O)c2ccc3c4c(cccc24)CC3)cc1OC	i	?	-2.4%	15.8µM*	18.4µM*	-3.0
Cc1c(C(=O)NCc2cccc(C(F)(F)F)c2)sc(=O)n1Cc1cccc(F)c1	i	.	0.2%	0.0%	.	-61.8*
O=C(c1ccco1)N1CCN(C2CN(Cc3cn(Cc4ccccc4C(F)(F)F)nn3)S(=O)(=O)C2)CC1 (centres undefined)	i	.	-0.1%	4.7%	.	-13.7
O=C1NC(=O)C(=Cc2ccc3nccc(-c4ccncc4)c3c2)S1	.	.	.	6.85µM*	.	.
COc1ccc(/C=C/C(=O)c2cc(F)ccc2OC(=O)c2ccccc2C)cc1OC	?	1.16µM*	-0.8%	-12.4%	1.16µM*	-99.4*
N=c1sccn1CC(=O)Nc1ccccc1Sc1ccccc1	i	8.1%	-0.5%	-11.8%[11.3 µM]	-4.1%	-54.8*
COc1ccc(/C=C2\CCCC3C2=NC(=S)NC3c2ccc(OC)cc2)cc1 (centres undefined)	i	18.4µM*	6.6%	3.6%	7.31µM*	0.0
COCCOC(=O)C(C#N)c1nc2ccccc2nc1N1CCN(Cc2ccccc2)CC1 (centres undefined)	i	14.6%	-1.4%	-11.7%	16.3%	-7.6
O=C(Nc1ccc2c(c1)OCO2)c1cnn2c(C(F)(F)F)cc(-c3ccco3)nc12	i	-0.4%	2.8%	-4.2%	-0.7%	32.3
O=C(NCc1cccnc1)c1ccc(COc2ccc(Cl)cc2Cl)o1	i	-4.5%	-0.2%	10.8%	-1.9%	43.9
COc1ccccc1C(=O)N1CCC(c2noc(-c3ccc(S(=O)(=O)N4CCCC4)cc3)n2)CC1	.	.	1.0%	.	.	.
CCN=C1S/C(=C/c2ccc(-c3ccc(F)cc3)o2)C(=O)N1CC	.	?	19.7%	11.9%	8.2µM*	-14.3
Cc1ccc(C)c(Cn2c(=O)n(C(C)C)c(=O)c3oc4ccccc4c32)c1	.	.	0.1%	.	.	.
C[C@H]1CN([C@@H](C)CO)C(=O)Cc2cc(NC(=O)C3CC3)ccc2O[C@H]1CN(C)Cc1ccc(Oc2ccccc2)cc1	.	16.9%	-1.1%	?	?	-72.3*
CCOc1ccc(CN2CCN(Cc3[nH]c4ccccc4c3C)CC2CCO)cc1 (centres undefined)	i	23.1µM*	-0.1%	-21.5%	?	-74.3*
COC(=O)COc1cccc(NC(=O)c2ccccc2)c1	i	-2.1%	26.3%[38.3 µM]	-7.1%	4.1%	-8.5
Cc1ccc(C(=O)NC(=S)Nc2ccc(CN3CCCCC3)cc2)c(C)c1	i	?	5.4%	-12.7%	5.1%	-53.3*
O=C(Nc1ccccc1Cl)c1ccc(F)c(S(=O)(=O)NCc2ccc(Cl)c(Cl)c2)c1	.	.	0.5%	.	.	.
Cc1ccc(NC(=O)C2CCCN(c3ncnc4c3nc3n4CCCCC3)C2)cc1Cl (centres undefined)	i	?	-0.6%	-36.1%	8.4%	32.6
COc1cccc(NC(=O)c2nn(-c3ccc(C)cc3)c(=O)n(C)c2=O)c1	i	.	0.4%	6.4%	.	.
Cc1ccc(NC(=O)c2cc(Cl)ccc2[N+](=O)[O-])cc1C	?	-0.4%	10.0%	-38.4%	0.5%	-99.5*
CC(C)(C)Nc1nc(SCC(=O)Nc2ccccc2)nc(N2CCOCC2)n1	i	-4.3%	-0.9%	-8.5%	?	-90.4*
COc1cccc(/C=C2\SC(=S)N(CCC(=O)N3CCCCC3)C2=O)c1	i	-1.9%	-0.8%	28.5%	10.3µM*	0.0
CCOC(=O)c1nnn(-c2ccc([N+](=O)[O-])cc2[N+](=O)[O-])c1C	i	7.31µM*	1.0%	1.0%	?	?
O=C(N[C@@H]1c2ccccc2C2(CCN(C(=O)c3ccc4c(c3)OCCO4)CC2)[C@H]1O)c1cccnc1	i	.	-0.2%	.	.	.
SMILES	ATXN viability	SW480 rereplic	PINK1 modulator	ATXN2 expr inh	MCF10A rereplic	IL-1B inflam inh
COc1ccccc1C1=NNC(=Nc2cccc(S(=O)(=O)N(C)C)c2)SC1	?	?	?	-22.1%	11.7%	-72.0*
CNC(=S)N/N=C1\C(=O)c2cccc3cccc1c23	?	?	8.5%	-9.0%	10µM*	-97.8*
COCCNC(=O)c1cc(Sc2ccc(F)cc2F)nc2ccccc12	.	.	-1.1%	.	.	.
COc1ccc(Nc2nc3ccc(Cl)cc3n3nnnc23)cc1OC	i	.	-0.5%	14.7%	.	.
O=C(Nc1cc2c(cc1Cl)-c1ccc([N+](=O)[O-])cc1C2=NO)C(F)(F)F	i	0.9%	-2.2%	-32.2%	12.1%	-65.0*
Cc1ccc(N2CCN(C(=O)c3nn(C)c4c3CSc3ccccc3-4)CC2C)cc1 (centres undefined)	.	.	2.9%	.	.	.
COc1ccc(S(=O)(=O)N2CCN(CC(=O)Nc3sccc3C(N)=O)CC2)cc1OC	i	-14.7%	9.9%	.	0.3%	30.9
CCOc1cc([N+](=O)[O-])cc(/C=N/NC(=O)c2c(-c3ccccc3)noc2C)c1O	i	8.2µM*	-1.4%	?	14.9%	132.3
CCCCC(=O)NC(c1ccccc1Cl)c1c(O)ccc2ccccc12 (centres undefined)	i	5.9%	?	-7.9%	11.3%	-89.4*
O=C(O)COc1ccc2occ(C(=O)c3ccccc3)c2c1	i	-7.8%	0.9%	-2.9%	-2.9%	1.0
CCc1nc(CN2CCOc3ccc(C(O)C4CCCCC4)cc3C2)c(C)[nH]1 (centres undefined)	?	.	1.9%	.	.	.
O=C(NC1CCCCC1)C(c1ccccc1)N(C(=O)c1cccs1)c1ccc2c(c1)OCO2 (centres undefined)	i	1.3µM*	15.6%[38.3 µM]	-17.1%	-5.9%	-14.3
Cc1ccc2[nH]c3c(c2c1)CN(C(=O)CC1(c2ccccc2)CC(=O)N(Cc2cccnc2)C1=O)CC3 (centres undefined)	i	.	2.7%	.	.	.
O=C(c1cccc(Cl)c1)N1CCN(Cc2ccc3c(c2)OCO3)CC1	i	-3.7%	0.1%	-29.5%	-5.3%	-9.2
COc1cccc(CNC(=O)c2ccc(NC(=O)N3CCCCc4ccccc43)cc2)c1OC	i	.	1.1%	12.9%	.	.
O=C(N/N=C/c1ccc(-c2cccc([N+](=O)[O-])c2)o1)c1ccc([N+](=O)[O-])cc1	i	?	-1.2%	-32.6%	-35.4%	-50.5*
Cc1c(C(=O)Nc2ccccc2)c2ccc(C(F)(F)F)cc2n1O	?	-65.3%	44.7µM*	?	?	?
CCOC(=O)C1=C(c2ccccc2)NC(SCC(=O)Nc2cccc(C)c2)=C(C#N)C1c1ccco1 (centres undefined)	i	18.4µM*	-5.5%[38.3 µM]	-20.6%	?	-7.1
CON=C(C(=O)N[C@@H]1C(=O)N2C(C(=O)O)=C(Cn3ccc(=N)n3CCO)CS[C@H]12)c1csc(N)n1	.	.	.	1.9%	.	.
CCCC(=O)NC(c1cccc([N+](=O)[O-])c1)c1ccc2cccnc2c1O (centres undefined)	?	.	1.6%	.	.	58.1
CCCn1nc(NC(=O)c2cccs2)c2cc3cccc(C)c3nc21	i	?	-0.9%	2.6%	20.6µM*	-4.2
N#Cc1nc(-c2ccc(OCc3ccccc3)cc2)oc1NCc1cccnc1	i	-0.4%	3.6%	-22.8%	-5.7%	?
